Screening results as filed in PubChem.
An excerpt weighted towards active compounds, which were near 3% of everything screened.
Tau fibril ThT = tau fibrillization inhibition (ThT binding); Potency, µM (top dose mostly 57.4 µM), inactives show at the top dose activity, negative = inhibition, actives largely listed as inhibitors; recombinant tau K18 P301L, heparin-induced fibrillization, ThT fluorescence; P10636; 270,000 tested, 2.1% active; AID 1460; further: nearly all actives have a fitted effect of over 55% in size
Target sequence (P10636 561-689 P618L limits assumed): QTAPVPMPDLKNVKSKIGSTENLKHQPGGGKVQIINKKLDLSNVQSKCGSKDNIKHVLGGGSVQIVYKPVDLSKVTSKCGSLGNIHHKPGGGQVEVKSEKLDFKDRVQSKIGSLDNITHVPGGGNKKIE
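Recombinant human tau K18 fragment […] carrying P301L, 15 uM unlabeled plus 0.24 uM Alexa 594-labeled, was fibrillized with 20 uM heparin in 100 mM sodium acetate pH 7 for 6 hr at 37 C; 30 uM ThT fluorescence read after 1 hr.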
Tau fluor cs = counter-screen for tau fibril formation inhibitors | Potency, µM (doses to about 57.7 µM), without a hit: at the highest dose activity change, negative = decrease | tau K18 P301L (four-repeat tau fragment) Alexa594 fluorescence, heparin fibrillization | 280,000 tested, 0.93% active | AID 1463; further: nearly all actives have a fitted effect of over 55% in size
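Human K18 P301L tau (15 uM unlabeled plus 0.24 uM Alexa 594-labeled, final) in 100 mM sodium acetate pH 7 was mixed with compound and 20 uM heparin and incubated 6 hr at 37 C.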
TRb SRC2 PPI = inhibitors of human thyroid hormone receptor beta-SRC2 interaction. 280,000 tested, 0.065% active. Potency, µM (highest dose often 106 µM), inactives show top-dose activity change, negative = inhibition, most hits filed as inhibitors. TRbeta-SRC2 peptide binding, fluorescence polarization; receptor liganded with 1 µM T3;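 further: plate controls were bound peptide for no effect and peptide without receptor for full effect; nearly all actives have a fitted effect of over 50% in size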
Target sequence (P10828 whole entry, looked up): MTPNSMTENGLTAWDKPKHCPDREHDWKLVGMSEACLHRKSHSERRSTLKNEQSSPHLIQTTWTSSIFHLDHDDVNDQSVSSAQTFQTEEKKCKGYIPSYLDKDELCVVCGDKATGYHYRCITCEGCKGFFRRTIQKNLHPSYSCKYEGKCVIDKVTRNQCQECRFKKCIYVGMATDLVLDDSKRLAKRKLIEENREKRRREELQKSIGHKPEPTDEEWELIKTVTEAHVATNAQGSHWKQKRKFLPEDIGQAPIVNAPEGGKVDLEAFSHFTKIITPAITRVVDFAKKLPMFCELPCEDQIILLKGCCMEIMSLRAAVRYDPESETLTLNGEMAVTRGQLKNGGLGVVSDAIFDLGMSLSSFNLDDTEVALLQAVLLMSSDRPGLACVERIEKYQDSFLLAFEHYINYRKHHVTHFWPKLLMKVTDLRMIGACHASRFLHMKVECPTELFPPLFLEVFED
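Quantitative HTS by FP: 0.6 uM TRb LBD, 20 nM labeled SRC2 20-mer, 1 uM T3, 5% DMSO; 5 hr ambient incubation; % activity per concentration and potencies from concentration series.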
TexasRed fluor = Texas Red fluorescence interference in TRb-SRC2 counter-screen; AID 1479; 280,000 tested, 0.29% active; TRb/SRC2 Texas Red total fluorescence interference; Potency, µM (doses to about 106 µM), for inactives: top-dose fluorescence change, negative = quenching; active means well fitted curve in either direction with a large enough effect; inconclusive means small, poorly fitted or top-dose-only effect
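Human TRβ ligand-binding domain (0.6 uM) and Texas Red SRC2 peptide (20 nM) in Tris buffer with 1 uM T3 and 5% DMSO were incubated with pinned compound for 5 hr at ambient temperature. Total fluorescence was computed as S + 2P (555/632 nm).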
Tau fibril FP = tau fibrillization inhibition (FP); K18 P301L tau heparin fibrillization, Alexa594 FP, 6 h; Potency, µM (highest dose often 57.7 µM), for inactives: top-dose activity, negative = inhibition, usual class: inhibitors; 280,000 tested, 0.39% active; P10636; further: nearly all actives have a fitted effect of over 55% in size
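Steps: dispense K18 P301L tau (15 uM plus 0.24 uM Alexa 594 tracer, final) in pH 7 sodium acetate; add compound; add heparin (20 uM final); incubate 6 hr, 37 C; add ThT (30 uM final); after 1 hr ambient, read FP.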
An asterisk follows results filed as active; ? = inconclusive; . = no result shown; [ ] = dose if it differs, or a comment. Unless noted, the call rests on the fitted dose curve; in most records, active means well fitted curve in the direction sought with a large enough effect; inconclusive means small, poorly fitted or top-dose-only effect, or another doubt; inactive means no such curve, though single readings can be large; an effect the other way counts as inactive or inconclusive. Unless noted, on the % scale 0 is the no-effect control and ±100 the full control effect; potency means the concentration at half of the fitted maximal effect.

SMILES	Tau fibril ThT	Tau fluor cs	TRb SRC2 PPI	TexasRed fluor	Tau fibril FP
CCc1ccc(C2NC(=S)NC3=C2C(=O)N(c2ccccc2OC)C(c2ccc(CC)cc2)N3)cc1 (stereo not given)	?	-29%	-3%	1%	?
COc1ccc(CNc2ccc3cc(S(=O)(=O)N4CCCCC4)ccc3n2)cc1	-2%	?	5%	1%	-14%
COc1ccc(-c2cc(C(=O)OCC(=O)Nc3ccc4c(c3)OCO4)c3ccccc3n2)cc1	?	8.9µM*[quencher]	3%	4%	-13%
COc1ccc(N=Cc2c(O)[nH]c3ccccc23)cc1	?	?	1%	-6%	15%
CNc1ccc(Br)cc(C(=O)/C=C/c2cccc(OC)c2)c1=O	11µM*	?	1%	-10%	-16%
COc1ccccc1Nc1cc(C(=O)NCCCN2CCOCC2)c2ccccc2n1	-5%	-24%	0%	-4%	6%
Cc1ccc(OCCCN2C(=O)C(=O)c3cccc(C)c32)cc1	?	-12%	-10%	-6%	3%
C[Si]1(C)O[Si](C)(C)O[Si](C)(C)O[Si](C)(C)O1	.	.	6%[201 µM]	5%[201 µM]	.
N#Cc1c(Nc2cccc(F)c2)sc(C(=O)c2ccc(Cl)cc2)c1N	28µM*	?	-3%	2%	?
CC1(OC(=O)C2CCCC2)C(=O)C=C2C=C(c3ccsc3)N(C3CCCC3)C=C2C1=O (stereo not given)	?	-12%[11.6 µM]	-1%[11.2 µM]	-4%[11.2 µM]	-1%[11.6 µM]
COc1ccc(C2NC(=O)c3c(sc4c3CCN(C)C4)N2)cc1O (stereo not given)	5.6µM*	-23%	4%	-3%	-7%
Cc1cccc(N/N=C/c2ccc(O)c(O)c2O)c1	10µM*	?	3%	0%	16µM*
COCCCNc1ncnc2c1c(-c1ccccc1)cn2-c1ccc(C)c(Cl)c1	-7%	2%	1%	0%	7%
COc1ccc(/C=C/C(=O)Nc2ccc(N3CCOCC3)cc2)cc1	4µM*	?	-1%	-1%	4%
CCCCCC(=O)Nc1nc(C)c(-c2csc(Nc3ccc(Cl)cc3)n2)s1	11µM*	10µM*[quencher]	-5%	2%	8%
C=CCN1C(=O)/C(=C/c2ccc(O)c(OC)c2)S/C1=N/c1nccs1	?	28µM*[quencher]	9%	-7%	0%
Cc1ccc(N2C(=O)N(CC(=O)C(C)(C)C)c3ccccc3S2(=O)=O)cc1C	-6%	-18%	-8%	?	-6%
Fc1ccc2[nH]c3c(c2c1)CN(C(=S)NCc1ccccc1)CC3	?	16µM*[quencher]	-8%	-4%	?
Cc1ccc(C(=O)/C=C/c2cn(CN3CCN(C)CC3)c3ccccc23)cc1	?	14µM*[quencher]	-4%	-5%	-9%
Cc1cc(NC(=O)N2CCC(CN3CCOCC3)CC2)ccc1Br	5%	4%	-17%	79µM*[quencher]	-10%
O=C(COC(=O)CCN1C(=O)/C(=C\C=C\c2ccccc2)SC1=S)Nc1cc(F)ccc1F	6.3µM*	?	8%	6%	1%
Cn1nc(C(=O)Nc2ccc(F)c(Cl)c2)c2c1-c1ccccc1S(=O)(=O)C2	-20%	-11%	-25%	0.0063µM*[quencher]	-4%
COc1cccc(C2C(C(=O)Nc3ccc(C)cc3C)=C(C)Nc3c(C(=O)Nc4cccc(C)c4)cnn32)c1OC (stereo not given)	-9%	-14%	0%	-2%	-18%
CCCCN(CCCNC(=O)c1cc(Nc2cccc(SC)c2)nc2ccccc12)Cc1ccccc1	?	1.8µM*[quencher]	-4%	-1%	?
COc1ccc(C2C(C#N)=C(N)Oc3cc4c(cc32)OCO4)cc1 (stereo not given)	-14%	-24%	6%	-1%	9%
SMILES	Tau fibril ThT	Tau fluor cs	TRb SRC2 PPI	TexasRed fluor	Tau fibril FP
CCOc1ccc(-n2c(C)cc(/C=N/Nc3nc(C)cc(=O)[nH]3)c2C)cc1	?	?	0%	-1%	-1%
CCOC(=O)c1[nH]c2c(c1Cc1ccccc1OC)C(=O)CC(c1ccccc1)C2 (stereo not given)	5%	-10%	-5%	1%	-6%
COc1cccc(C2CC(=O)N3CN(c4cccc(Cl)c4C)CSC3=C2C#N)c1OC (stereo not given)	28µM*	?	3%	-3%	32µM*
O=C(CSc1nc(-c2ccc(F)cc2)[nH]c1-c1ccccc1)Nc1ccccc1	6%	?	5%	1%	?
O=C(Nc1ccccc1)N(O)c1ccc(Cl)cc1	25µM*	-20%	1%	1%	?
N#CC1=C(N)NC(SCC(=O)c2ccc(Br)cc2)=C(C#N)C12CCCCC2	?	13µM*[quencher]	5%	-3%	?
Cc1cc(=O)n2[nH]c(=O)c(N=Nc3ccccc3)c2[nH]1	14µM*	-13%	-3%	-14%	7%
Oc1ccccc1/C=N/Nc1cccc2cccnc12	?	13µM*[quencher]	3%	-3%	15%
COc1cc(OC)c(NC(=O)N2CCc3c([nH]c4ccccc34)C2c2ccccc2F)cc1Cl (stereo not given)	1%	?	3%	0%	1%
C/C(=N\Nc1cccc([N+](=O)[O-])c1)c1ccccc1O	?	5µM*[quencher]	9%	-1%	?
Cc1ccc(S(=O)(=O)C2CS(=O)(=O)CC2O)cc1 (stereo not given)	6%	6%	-10%	-4%	7%
Cc1cccc(C)c1NC(=O)CSc1nnc(-c2ccco2)c(-c2ccco2)n1	25µM*	?	10%	?	?
Cc1cccc(C)c1OCC(=O)Nc1ccc(S(=O)(=O)Nc2ccccn2)cc1	-14%	-15%	-6%	71µM*[quencher]	-1%
CCOc1ccccc1NC(=O)Cn1c(=O)nc(-c2ccccc2F)c2cc(Cl)ccc21	?	-18%	5%	-2%	-4%
COc1ccc(-c2[nH]c(-c3ccccc3)nc2SCC(=O)Nc2ccc3c(c2)OCO3)cc1	?	13µM*[quencher]	-2%	-3%	5%
CC1(C)CC(=O)C(C=Nc2ccc(O)c(N=CC3=C(O)CC(C)(C)CC3=O)c2)=C(O)C1	4µM*	?	1%	0%	?
O=C(NCc1nc2ccccc2[nH]1)c1cccc(Cl)c1	-11%	-10%	4%	3%	-2%
COc1ccc(-c2cc3nc(C)c(CCC(=O)N4CCN(c5ccc(F)cc5)CC4)c(C)n3n2)c(OC)c1	?	-15%	-2%	-3%	5%
CN(C)c1ccc(C(=S)NCc2ccco2)cc1	10µM*	?	-3%	-6%	-15%
NC(=O)NC(CC(=O)NCCc1ccc(S(N)(=O)=O)cc1)c1ccc(Cl)cc1 (stereo not given)	-1%	-4%	0%	-1%	-6%
CCN1C(=O)/C(=C/c2nc3ccccc3c(=O)[nH]2)c2ccccc21	?	-4%	-7%	-1%	2%
O=[N+]([O-])c1cccc(-c2cn3nc(-c4ccccc4)c(-c4ccccc4)nc3n2)c1	12%	-24%	0%	-4%	8%
